# About 79,000 compounds went through this panel and 15% of them were active in at least one assay; those are over-represented in the sample as a whole. Values without a mark were called inactive. Calls of active or inactive are those of the source. No stated cut-off is given here; in the data, active means growth inhibition above about 70%; inactive means the rest.
# Legend:
# [1] = NCI Yeast Anticancer Drug Screen. Data for the mlh1 strain (AID 171);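 further: 0% = growth of vehicle-treated control cultures of the same strain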; conditions: S. cerevisiae mlh1 strain growth inhibition, hits give high values
# In short: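 Here the genetically defined yeast mutant is grown with each compound, and the extent to which its growth falls below that of vehicle-exposed cells is reported.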
# [2] = NCI Yeast Anticancer Drug Screen. Data for the sgs1 strain (AID 173);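 further: 0% = growth of vehicle-only control cultures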; conditions: S. cerevisiae sgs1 mutant, hits give high values
# In short: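 Relative growth inhibition, referenced to vehicle, was determined in a yeast strain with a defined alteration affecting DNA damage repair or cell cycle control after compound exposure.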
# [3] = NCI Yeast Anticancer Drug Screen. Data for the mlh1 rad18 strain (AID 175); conditions: S. cerevisiae mlh1 rad18 strain growth inhibition, hits give high values
# In short: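 In this whole-cell yeast screen, a strain with altered DNA damage repair is challenged with compound, and its growth is measured against matched vehicle-treated controls.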
# [4] = NCI Yeast Anticancer Drug Screen. Data for the rad18 strain (AID 177); conditions: S. cerevisiae rad18 mutant growth inhibition, hits give high values
# In short: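 Screen uses a yeast strain with a defined lesion in DNA damage repair; compound effect is read as loss of growth compared to untreated vehicle cultures.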
# [5] = NCI Yeast Anticancer Drug Screen. Data for the rad52 strain (AID 147);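 further: 0% = growth of vehicle-treated control cultures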; conditions: S. cerevisiae rad52 mutant growth inhibition, hits give high values
# In short: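 Measured: yeast growth inhibition. System: strain with a defined DNA damage repair alteration. Reference: vehicle-treated control cultures.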
# [6] = NCI Yeast Anticancer Drug Screen. Data for the wt1 strain (AID 149);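 further: 0% = growth of vehicle-treated wt1 cultures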; conditions: S. cerevisiae wt1 strain (SPY 50644) growth inhibition, hits give high values
# In short: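 wt1 yeast, compound-treated; % growth inhibition vs vehicle control.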
# [7] = NCI Yeast Anticancer Drug Screen. Data for the rad50EPP+ strain (AID 151);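 further: 0% = growth of vehicle-treated control cultures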; conditions: S. cerevisiae rad50 mutant strain, hits give high values
# In short: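 One strain with a rad50 alteration (rad50EPP+) was compound-treated, its growth then compared to that of vehicle controls.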
# [8] = NCI Yeast Anticancer Drug Screen. Data for the mgt1 strain (AID 153); conditions: S. cerevisiae mgt1 mutant growth inhibition, hits give high values
# In short: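 After exposure of the mgt1 yeast mutant to compound, growth was measured and reported as inhibition compared with vehicle controls.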
# [9] = NCI Yeast Anticancer Drug Screen. Data for the rad50 strain (AID 155);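 further: 0% = growth of vehicle-only cultures of the same strain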; conditions: S. cerevisiae rad50 strain growth inhibition, hits give high values
# In short: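 Genetically altered yeast (DNA repair pathway); compound treatment; growth inhibition vs vehicle ctrl.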
# [10] = NCI Yeast Anticancer Drug Screen. Data for the mec2-1 strain (AID 157); conditions: S. cerevisiae mec2-1 strain, hits give high values
# In short: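 Test agents were screened against the mec2-1 yeast strain, with defined DNA repair or cell cycle alteration. Growth was scored as inhibition against vehicle-only controls.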
# [11] = NCI Yeast Anticancer Drug Screen. Data for the sgs1 mgt1 strain (AID 161);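 further: 0% = growth of cultures given vehicle only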; conditions: S. cerevisiae sgs1 mgt1 strain, hits give high values
# In short: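 Test agents were incubated with a DNA-repair-mutant yeast strain. Growth was then read and compared against vehicle-treated controls.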
# [12] = NCI Yeast Anticancer Drug Screen. Data for the CLN2oe strain (AID 163);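 further: 0% = growth of vehicle-only control cultures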; conditions: S. cerevisiae CLN2oe strain, hits give high values
# In short: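 Here, growth inhibition in a cell-cycle-altered yeast strain after compound exposure was quantified against vehicle control growth.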
# [13] = NCI Yeast Anticancer Drug Screen. Data for the cln2 rad14 strain (AID 165);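 further: 0% = growth equal to vehicle treated cultures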; conditions: S. cerevisiae cln2 rad14 strain, hits give high values
# In short: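 Growth of compound-exposed yeast (cln2 rad14 genotype) measured and expressed as inhibition relative to vehicle.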
# [14] = NCI Yeast Anticancer Drug Screen. Data for the bub3 strain (AID 167); conditions: S. cerevisiae bub3 mutant strain, hits give high values
# In short: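 Yeast carrying a defined mutation is treated with each compound, and growth is compared with that of vehicle-exposed cells to give inhibition.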
# [15] = NCI Yeast Anticancer Drug Screen. Data for the wt2 strain (AID 169);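 further: 0% = growth of vehicle-treated yeast cultures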; conditions: S. cerevisiae wt2 strain growth inhibition, hits give high values
# In short: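 Genetically defined yeast strains from a DNA-repair/cell-cycle panel were used. Compound-exposed yeast growth was measured, and the inhibition was calculated relative to vehicle treatment.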
# [16] = NCI Yeast Anticancer Drug Screen. Data for the rad14 strain (AID 159);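 further: 0% = growth of vehicle-treated control cultures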; conditions: S. cerevisiae rad14 strain growth inhibition, hits give high values
# In short: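 Test compounds were applied to a repair-deficient yeast strain. Its growth was then compared with that of cultures given vehicle alone, and inhibition was expressed relative to those controls.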
# [17] = at 5.0 µM (retest, dose inferred, filed as 0.5)
# [18] = at 50.0 µM (retest, dose inferred, filed as 5.0)
structure (smiles),measurement,setting,value
CCCC/C=C/C(C)(C(=O)OCC)C(=O)OCC,growth inhibition,[1]; at 33.0 µM,5%
same,growth inhibition,[1]; at 100.0 µM,29%
same,growth inhibition,[2]; at 1.2 µM,-3%
same,growth inhibition,[2]; at 3.7 µM,-1%
same,growth inhibition,[2]; at 11.0 µM,3%
same,growth inhibition,[2]; at 33.0 µM,6%
same,growth inhibition,[2]; at 100.0 µM,38%
same,growth inhibition,[3]; [17],11%
same,growth inhibition,[3]; [18],81% (active)
same,growth inhibition,[3]; at 50.0 µM,70.2% (active)
same,growth inhibition,[4]; at 1.2 µM,-4%
same,growth inhibition,[4]; at 3.7 µM,1%
same,growth inhibition,[4]; at 11.0 µM,6%
same,growth inhibition,[4]; at 33.0 µM,13%
same,growth inhibition,[4]; at 100.0 µM,35%
O=C1CSC(c2cccc(Cl)c2)N1c1ccc(-c2ccc(-n3c(-c4ccccc4)nc4ccccc4c3=O)cc2)cc1 (stereo not drawn),growth inhibition,[5]; at 1.2 µM,1%
same,growth inhibition,[5]; at 3.7 µM,5%
same,growth inhibition,[5]; at 11.0 µM,8%
same,growth inhibition,[5]; at 33.0 µM,7%
same,growth inhibition,[5]; at 100.0 µM,18%
same,growth inhibition,[6]; at 1.2 µM,1%
same,growth inhibition,[6]; at 3.7 µM,1%
same,growth inhibition,[6]; at 11.0 µM,-1%
same,growth inhibition,[6]; at 33.0 µM,-4%
same,growth inhibition,[6]; at 100.0 µM,-3%
same,growth inhibition,[7]; at 1.2 µM,-1%
same,growth inhibition,[7]; at 3.7 µM,4%
same,growth inhibition,[7]; at 11.0 µM,8%
same,growth inhibition,[7]; at 33.0 µM,9%
same,growth inhibition,[7]; at 100.0 µM,-4%
same,growth inhibition,[8]; at 1.2 µM,1%
same,growth inhibition,[8]; at 3.7 µM,2%
same,growth inhibition,[8]; at 11.0 µM,3%
same,growth inhibition,[8]; at 33.0 µM,25%
same,growth inhibition,[8]; at 100.0 µM,60%
same,growth inhibition,[9]; at 1.2 µM,2%
same,growth inhibition,[9]; at 3.7 µM,6%
same,growth inhibition,[9]; [17],-2%
same,growth inhibition,[9]; at 11.0 µM,7%
same,growth inhibition,[9]; at 33.0 µM,15%
same,growth inhibition,[9]; [18],61%
same,growth inhibition,[9]; at 50.0 µM,66.8%
same,growth inhibition,[9]; at 100.0 µM,22%
same,growth inhibition,[10]; at 1.2 µM,3%
same,growth inhibition,[10]; at 3.7 µM,4%
same,growth inhibition,[10]; [17],-9%
same,growth inhibition,[10]; at 11.0 µM,6%
same,growth inhibition,[10]; at 33.0 µM,9%
same,growth inhibition,[10]; [18],-26%
same,growth inhibition,[10]; at 50.0 µM,68.5%
same,growth inhibition,[10]; at 100.0 µM,16%
same,growth inhibition,[11]; [17],8%
same,growth inhibition,[11]; [18],83% (active)
same,growth inhibition,[11]; at 50.0 µM,43.2%
same,growth inhibition,[12]; at 1.2 µM,13%
same,growth inhibition,[12]; at 3.7 µM,11%
same,growth inhibition,[12]; at 11.0 µM,15%
same,growth inhibition,[12]; at 33.0 µM,15%
same,growth inhibition,[12]; at 100.0 µM,11%
same,growth inhibition,[13]; [17],31%
same,growth inhibition,[13]; [18],46%
same,growth inhibition,[13]; at 50.0 µM,41.6%
same,growth inhibition,[14]; at 1.2 µM,5%
same,growth inhibition,[14]; at 3.7 µM,4%
same,growth inhibition,[14]; [17],10%
same,growth inhibition,[14]; at 11.0 µM,6%
same,growth inhibition,[14]; at 33.0 µM,8%
same,growth inhibition,[14]; [18],85% (active)
same,growth inhibition,[14]; at 50.0 µM,86.8% (active)
same,growth inhibition,[14]; at 100.0 µM,29%
same,growth inhibition,[15]; at 1.2 µM,0%
same,growth inhibition,[15]; at 3.7 µM,-2%
same,growth inhibition,[15]; at 11.0 µM,0%
same,growth inhibition,[15]; at 33.0 µM,15%
same,growth inhibition,[15]; at 100.0 µM,39%
same,growth inhibition,[1]; at 1.2 µM,1%
same,growth inhibition,[1]; at 3.7 µM,5%
same,growth inhibition,[1]; at 11.0 µM,7%
same,growth inhibition,[1]; at 33.0 µM,24%
same,growth inhibition,[1]; at 100.0 µM,42%
same,growth inhibition,[2]; at 1.2 µM,0%
same,growth inhibition,[2]; at 3.7 µM,2%
same,growth inhibition,[2]; at 11.0 µM,10%
same,growth inhibition,[2]; at 33.0 µM,39%
same,growth inhibition,[2]; at 100.0 µM,57%
same,growth inhibition,[3]; [17],5%
same,growth inhibition,[3]; [18],85% (active)
same,growth inhibition,[3]; at 50.0 µM,85.1% (active)
same,growth inhibition,[4]; at 1.2 µM,0%
same,growth inhibition,[4]; at 3.7 µM,3%
same,growth inhibition,[4]; at 11.0 µM,14%
same,growth inhibition,[4]; at 33.0 µM,22%
same,growth inhibition,[4]; at 100.0 µM,31%
S=c1[nH]c2cc3ccccc3cc2[nH]1,growth inhibition,[5]; at 1.2 µM,-42%
same,growth inhibition,[5]; at 3.7 µM,-46%
same,growth inhibition,[5]; at 11.0 µM,-37%
same,growth inhibition,[5]; at 33.0 µM,-31%
same,growth inhibition,[5]; at 100.0 µM,-19%
same,growth inhibition,[6]; at 1.2 µM,-24%
same,growth inhibition,[6]; at 3.7 µM,-6%
same,growth inhibition,[6]; at 11.0 µM,6%
same,growth inhibition,[6]; at 33.0 µM,3%
same,growth inhibition,[6]; at 100.0 µM,2%
same,growth inhibition,[7]; at 1.2 µM,-12%
same,growth inhibition,[7]; at 3.7 µM,3%
same,growth inhibition,[7]; at 11.0 µM,-4%
same,growth inhibition,[7]; at 33.0 µM,14%
same,growth inhibition,[7]; at 100.0 µM,38%
same,growth inhibition,[8]; at 1.2 µM,-36%
same,growth inhibition,[8]; at 3.7 µM,-7%
same,growth inhibition,[8]; at 11.0 µM,-15%
same,growth inhibition,[8]; at 33.0 µM,6%
same,growth inhibition,[8]; at 100.0 µM,16%
same,growth inhibition,[10]; at 1.2 µM,-25%
same,growth inhibition,[10]; at 3.7 µM,-13%
same,growth inhibition,[10]; [17],-3%
same,growth inhibition,[10]; at 11.0 µM,-8%
same,growth inhibition,[10]; at 33.0 µM,1%
same,growth inhibition,[10]; [18],17%
same,growth inhibition,[10]; at 50.0 µM,45.6%
same,growth inhibition,[10]; at 100.0 µM,24%
same,growth inhibition,[16]; at 1.2 µM,-14%
same,growth inhibition,[16]; at 3.7 µM,-11%
same,growth inhibition,[16]; at 11.0 µM,-7%
same,growth inhibition,[16]; at 33.0 µM,-10%
same,growth inhibition,[16]; at 100.0 µM,1%
same,growth inhibition,[11]; [17],-5%
same,growth inhibition,[11]; [18],15%
same,growth inhibition,[11]; at 50.0 µM,68.8%
same,growth inhibition,[12]; at 1.2 µM,-13%
same,growth inhibition,[12]; at 3.7 µM,-18%
same,growth inhibition,[12]; at 11.0 µM,-3%
same,growth inhibition,[12]; at 33.0 µM,-7%
same,growth inhibition,[12]; at 100.0 µM,18%
same,growth inhibition,[13]; [17],34%
same,growth inhibition,[13]; [18],57%
same,growth inhibition,[13]; at 50.0 µM,43.6%
same,growth inhibition,[14]; at 1.2 µM,-7%
same,growth inhibition,[14]; at 3.7 µM,15%
same,growth inhibition,[14]; [17],-4%
same,growth inhibition,[14]; at 11.0 µM,-9%
same,growth inhibition,[14]; at 33.0 µM,7%
same,growth inhibition,[14]; [18],83% (active)
same,growth inhibition,[14]; at 50.0 µM,68.9%
same,growth inhibition,[14]; at 100.0 µM,40%
same,growth inhibition,[15]; at 1.2 µM,-55%
same,growth inhibition,[15]; at 3.7 µM,-50%
same,growth inhibition,[15]; at 11.0 µM,-46%
same,growth inhibition,[15]; at 33.0 µM,-19%
same,growth inhibition,[15]; at 100.0 µM,-3%
same,growth inhibition,[1]; at 1.2 µM,-13%
same,growth inhibition,[1]; at 3.7 µM,-7%
same,growth inhibition,[1]; at 11.0 µM,-4%
same,growth inhibition,[1]; at 33.0 µM,14%
same,growth inhibition,[1]; at 100.0 µM,34%
same,growth inhibition,[2]; at 1.2 µM,-27%
same,growth inhibition,[2]; at 3.7 µM,-8%
same,growth inhibition,[2]; at 11.0 µM,-4%
same,growth inhibition,[2]; at 33.0 µM,20%
same,growth inhibition,[2]; at 100.0 µM,25%
same,growth inhibition,[3]; [17],9%
same,growth inhibition,[3]; [18],78% (active)
same,growth inhibition,[3]; at 50.0 µM,67.6%
same,growth inhibition,[4]; at 1.2 µM,-9%
same,growth inhibition,[4]; at 3.7 µM,2%
same,growth inhibition,[4]; at 11.0 µM,11%
same,growth inhibition,[4]; at 33.0 µM,18%
same,growth inhibition,[4]; at 100.0 µM,17%
